Sampled rows, rich in hits. Any-hit rate of the full collection: about 1.2%.
GC-B act = GC-B (human) receptor activation; 0.11% of 370,000 active; HEK293-GC-B cells, CNP EC30, cGMP TR-FRET; 0% at EC30 CNP, 100% saturating CNP; AID 1920062; P20594; activation, % at 10 µM;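 active means activation at 10 µM reaching about 35% in either raw or pattern-adjusted values, limit read from the data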
GC-A act = GC-A (human) enzyme activation | P16066 | HEK293 GC-A cells, cGMP TR-FRET, EC30 ANP; 0% at EC30 ANP, 100% saturating ANP | activation, % at 10 µM | 0.14% of 370,000 active; in the data active means activation above about 40%
PLC-gamma1 inh = PLC-gamma1 (human) inhibition, primary screen. P19174. purified PLC-gamma1, fluorogenic substrate, fluorescence. inhibition, % at 12.2 µM. 0.84% of 370,000 active
PLCb3 inh = inhibitors of human phospholipase C beta3; Purified PLC-beta3, fluorogenic substrate, fluorescence; 0.18% of 370,000 active; inhibition, % at 12.2 µM; AID 720704; Q01970; in the data active means inhibition above about 11%;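 further: 0% = median of compound wells on plate and 100% = full blocker control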
PLCgamma1 ctr = inhibits human PLC-gamma1 in PLC-beta3 counter-screen; shares compounds with PLC-gamma1 inh; purified PLC-gamma1, fluorogenic substrate, fluorescence; inhibition, % at 12.3 µM; 3.1% of 3,300 active; AID 743258
PLCbeta3 conf = human PLC-beta3 inhibition, confirmation. shares compounds with PLC-gamma1 inh. purified PLC-beta3, fluorogenic substrate fluorescence. inhibition, % at 12.3 µM. 1% of 3,300 active. AID 743261; in the data active means inhibition above about 11%
* = called active by the depositor; i = inactive; nt = no result shown. Unless noted, no stated cut-off is given here; in the data, active means inhibition above about 9.5%; inactive means the rest.

SMILES | GC-B act | GC-A act | PLC-gamma1 inh | PLCb3 inh | PLCgamma1 ctr | PLCbeta3 conf
O=C(c1cc2cccc([N+](=O)[O-])c2oc1=O)N1CCOCC1 | -11.8 | -6.8 | 12.3* | -4.6 | -5.6 | -0.3
CC1CCN(C(=O)CSc2nc3c(cnn3-c3ccc(Cl)cc3)c(=O)[nH]2)CC1 | 1.5 | 6.5 | 10.0* | 11.3* | -0.4 | 1.3
O=C(OCC#CCSc1nnc(-c2ccc(F)cc2)o1)c1ccc(F)cc1 | -3.0 | 3.7 | 10.5* | 6.3 | -8.4 | -6.3
Cc1ccc(Nc2c(-c3ccccn3)nc3ccc(C)cn23)cc1 | 12.8 | 4.9 | -11.7 | -26.2 | nt | nt
Cc1nn(C(C)C(=O)N2CCOCC2)c(C)c1[N+](=O)[O-] (stereo not drawn) | 1.5 | -5.7 | 11.4* | 3.0 | -4.5 | -10.4
COc1ccc(C(=O)Nc2ccccc2C(=O)N2CCOCC2)cc1Br | -0.8 | 0.7 | -0.3 | -0.4 | nt | nt
O=C1NC[C@@H](CCCCN2CCN(CC3CCCCC3)C(=O)C2=O)N(Cc2ccccc2)C1=O | 0.3 | -1.6 | -3.5 | 1.7 | nt | nt
COC1OC2COC(c3ccccc3)OC2C(NC(C)=O)C1OC(C)=O (stereo not drawn) | 0.2 | 2.6 | 10.2* | 13.6* | 1.2 | 4.1
O=C1OCC2=C1C(c1ccccc1)CC(=O)N2c1ccc(F)cc1 (stereo not drawn) | -3.0 | 1.1 | 11.2* | 2.0 | -0.4 | 2.5
CCOC(=O)c1ccc(NC(=O)N2CCN(S(C)(=O)=O)CC2)cc1 | 3.5 | -3.6 | 12.1* | 4.4 | -7.4 | -3.4
CN(C)c1ccnc2c[cH-]cc12.[Fe].c1ccc(-[c-]2[c-](-c3ccccc3)[c-](-c3ccccc3)[c-](-c3ccccc3)[c-]2-c2ccccc2)cc1 (stereo not drawn) | -2.6 | 0.1 | 2.6 | -1.7 | nt | nt
Cc1cccc(OCCCn2c(CO)nc3ccccc32)c1 | -1.6 | 1.0 | 12.2* | 3.5 | -4.2 | -0.9
O=C(NN1C(=O)NC2(CCCCC2)C1=O)c1ccc(Cl)c(Cl)c1 | -2.1 | -3.4 | 11.6* | -11.2 | -8.9 | -6.6
CCCNC(=S)N(Cc1ccccc1)Cc1nc2ccccc2c(=O)[nH]1 | 1.3 | 2.0 | 19.6* | -9.3 | -44.0 | -33.8
CN1CCC(NCCC(c2ccc(F)cc2)c2ccc(Cl)cc2)CC1 (stereo not drawn) | -17.4 | -50.3 | 10.0* | 3.8 | -5.0 | 0.7
CCSc1nnc(NC(=O)CCC2CCCCC2)s1 | -1.4 | 11.4 | -0.4 | -11.2 | nt | nt
O=C(Nc1ccc(Cl)c([N+](=O)[O-])c1)c1ccncc1 | -4.8 | -4.8 | 10.8* | 2.9 | -6.5 | 1.2
COc1ccccc1NC(=O)c1ccc(Cl)c(S(=O)(=O)N2CCCCC2)c1 | -0.8 | -3.1 | 9.3 | -8.3 | nt | nt
Cc1ccc(NC(=O)CSc2ccccc2NC(=O)c2ccccc2Cl)cc1Cl | -1.4 | -7.5 | -1.5 | -0.9 | nt | nt
O=C(NCc1ccc(OC(F)(F)F)cc1)C1CCC(=O)N(C2CC2)C1 (stereo not drawn) | 0.9 | -1.4 | 10.7* | -3.2 | -0.9 | 0.4
CC(C)COc1nc2ccccc2nc1N1CCN(C)CC1 | -8.0 | -1.2 | -8.3 | -15.1 | nt | nt
Cc1ccccc1CN(C)C[C@H]1OCc2cnnn2CCCC(=O)N([C@@H](C)CO)C[C@@H]1C | -4.5 | -1.4 | 2.3 | -0.7 | nt | nt
COC(=O)C1=C(C)N(Cc2cccc(C(F)(F)F)c2)C(=NCc2ccc(C(F)(F)F)cc2)NC1c1cccc(F)c1 (stereo not drawn) | -10.5 | -9.5 | 7.8 | 13.6* | -6.0 | -3.8
Cc1onc(-c2ccccc2Cl)c1C(=O)NNC(=O)C1CCN(Cc2ccccc2)CC1 | -1.2 | -1.1 | 1.4 | -0.9 | nt | nt
COc1ccc(-c2noc3c2-c2nc(C(C)C)sc2CC3)cc1 | -7.2 | -4.8 | 10.5* | 1.2 | -6.5 | -3.9
SMILES | GC-B act | GC-A act | PLC-gamma1 inh | PLCb3 inh | PLCgamma1 ctr | PLCbeta3 conf
CCOC(=O)C1CCN(C(=O)c2ccc3c(c2)OCCO3)CC1 | 0.6 | -0.6 | 11.9* | -7.6 | -1.1 | 0.6
Cc1nc2sccn2c(=O)c1S(=O)(=O)Nc1ccc(N2CCN(C(=O)C(C)C)CC2)cc1 | 2.8 | -7.0 | 12.2* | 5.7 | -4.7 | -0.4
CCOc1ccc(-n2nnnc2SCC(=O)Nc2cccc(O)c2)cc1 | -1.4 | -3.1 | 12.8* | 4.2 | -2.9 | -3.3
CO/N=C/c1cc([N+](=O)[O-])ccc1Sc1ccc(C)cc1 | -2.2 | -10.4 | 10.2* | 4.3 | -14.4 | -14.5
Cc1ccc2nc(-c3ccncc3)c(Nc3ccccc3)n2c1 | -9.4 | -14.2 | -43.7 | -41.4 | nt | nt
O=C(Cc1ccccc1)NCCCN1CCN(CCCNC(=O)Cc2ccccc2)CC1 | 3.5 | -0.9 | 11.4* | 5.4 | -4.7 | -3.1
CCCCNc1c(-c2cccc(-c3ccc(OC)cc3)c2)nc2cc(C)ccn12 | -3.7 | 5.2 | i | i | nt | nt
